Assay outcomes as filed in PubChem BioAssay.
MCF10A rereplic: DNA re-replication induction in MCF 10a cells | MCF 10A DNA re-replication, Hoechst nuclear intensity, 48 h | Potency, µM (highest dose often 46.1 µM), for the others: at the top dose activity, positive = re-replication, usual class: activators | AID 624296 | 2.9% of 350,000 active; note: % of control where 0% means no effect; nearly all actives have a fitted effect of over 50% in size
KB-3-1 cytotox: kills parental KB-3-1 adenocarcinoma cells; KB-3-1 viability, CellTiter-Glo ATP luminescence, 72 h; Potency, µM (titrated, usually from 46.1 µM), most hits filed as cytotoxic; 1.4% of 400,000 active; note: % is set by controls: 0 for no effect and ±100 for the full control effect; nearly all actives have a fitted effect of over 60% in size
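Parental KB-3-1 viability, qHTS format: 72 h compound exposure, 37 °C; CellTiter-Glo; media-only wells and DMSO plates as controls; concentration-effect fits on corrected data.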
SW480 rerep: inducers of DNA re-replication in SW480 colon cancer cells | SW480 DNA re-replication, Hoechst DNA content imaging, 48 h | Potency, µM (highest dose often 46.1 µM), without a hit: at the top dose re-replication activation, actives largely listed as activators | 1.8% of 340,000 active; note: % of control where 0% means no effect; nearly all actives have a fitted effect of over 55% in size
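Quantitative HTS format with DMSO vehicle controls; 48 hr drug incubation at 37 C, then 40 min Hoechst staining and scanning imager measurement at 405 nm excitation.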
KB-V1 cytotox: kills drug-selected multidrug resistant KB-V1 cells | KB-V1 MDR cells viability, CellTiter-Glo, 72 h | AID 1347076 | Potency, µM (titrated, usually from 46.1 µM), most hits filed as cytotoxic | 3.4% of 400,000 active; note: % is set by controls: 0 for no effect and ±100 for the full control effect; nearly all actives have a fitted effect of over 60% in size
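KB-V1 cells (P-gp-expressing MDR subline of KB-3-1) in phenol-red-free DMEM with 10% FBS were exposed to library compounds over a concentration series for 72 h at 37 degrees C. Viability read by CellTiter-Glo luminescence; concentration-effect curves fitted after normalization.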
ELG1 DNA repair: ELG1-dependent DNA repair inhibition; 2.3% of 330,000 active; HEK293T ELG1-luciferase reporter, luminescence, 16 h; DNA damage induced by 5-fluorouridine; Potency, µM (top dose mostly 46.1 µM), for inactives: top-dose activity change, negative = inhibition, actives largely listed as inhibitors; note: % is set by controls: 0 for no effect and ±100 for the full control effect; nearly all actives have a fitted effect of over 55% in size
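Luminescence from the luciferase reporter, measured 30 min after ONE-Glo reagent at room temperature, was the read-out. Beforehand, 2,000 cells per well were exposed for 16 hr at 37 °C to 5-fluorouridine together with compound or vehicle.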
* hit, by the source's call; i = inactive; ? = inconclusive; nt = no result shown; ! = repeats disagree; [ ] = remark or other dose. This is a sample that favours compounds with a hit; in the whole collection about 8.2% have one here. Calls come from the whole dose curve; as a rule, active = well fitted curve in the direction sought with a large enough effect; inconclusive = small, poorly fitted or top-dose-only effect, or another doubt; inactive = no such curve, though single readings can be large; an effect the other way counts as inactive or inconclusive. Potency is the fitted concentration of half-maximal effect.

SMILES	MCF10A rereplic	KB-3-1 cytotox	SW480 rerep	KB-V1 cytotox	ELG1 DNA repair
O=C(CCc1nc2ccccc2[nH]1)N1CCN(C(=O)c2ccco2)CC1	0%	i	-1%	?	-4%
Cc1cc(C)c(S(=O)(=O)Nc2cnc3ccccc3c2)c(C)c1	13%	i	3%	15µM*	?
COc1ccc(NC(=O)c2sc3nc(C)cc(C)c3c2N)cc1	?	i	?	i	?
Cc1[nH]c2ccccc2c1C(=O)CSC(=S)N1CCCCC1	-63%	i	2%	13µM*	?
COc1ccc2nc(N(CCN(C)C)C(=O)/C=C/c3cccs3)sc2c1	26%	?	3%	i	-27%
Cc1ccc2oc(-c3cccc(NC(=S)NC(=O)c4cccs4)c3)nc2c1	2%	i	-5%	i	?
Cc1cnc(C)c(N2CCN(Cc3nc(-c4ccc(C)o4)oc3C)CC2)n1	2%	i	?	?	-19%
Cc1cccn2c(=O)c3cc(C(=O)NCC4CCCO4)c(=N)n(C4CCCCC4)c3nc12 (stereo not given)	18µM*	i	18µM*	i	-14%
O=[N+]([O-])c1ccccc1S(=O)(=O)NCc1ccccn1	nt	i	nt	i	nt
CCn1c(/C=C\c2ccccc2C)nc2ccccc2c1=O	0%	i	19%	?	-16%
Cc1ccc(C)c2c1cc(C)c1nnc(SCC(=O)N3CCCc4ccccc43)n12	4%	?	-141%	9.2µM*	?
CC(=O)c1ccc2noc(-c3ccc(Cl)cc3)c2c1	?	i	16µM*	i	-3%
N#Cc1cc(C#N)c(N2CCN(c3cccc(Cl)n3)CC2)nc1N	3.3µM*	i	20%	18µM*	1%
COc1ccc(CCNC(=O)c2ccc(CS(=O)(=O)Cc3cccc(C)c3)o2)cc1OC	0%	?	0%	i	23µM*
CC1(C)CC(NC(=O)c2sc3cc(Cl)ccc3c2Cl)CC(C)(C)N1	-26%	?	?	18µM*	9%
N#Cc1ccc(CN2CCN(CC(=O)NCCc3ccc(Cl)cc3Cl)CC2)cc1	?	i	?	18µM*	-18%
O=S(=O)(c1cccc(NC(=S)N2CCN(c3ccc(F)cc3)CC2)c1)C(F)F	?	i	18µM*	i	?
CCOC(=O)N1CCN(c2nc3ccccc3nc2C(C#N)S(=O)(=O)c2ccc(C)cc2)CC1 (stereo not given)	15%	i	11%	3.7µM*	-2%
CN(C)c1nc2c(c(=O)[nH]c(=O)n2C)n1Cc1ccccc1Br	4%	?	-4%	21µM*	26%
CN(C)S(=O)(=O)Nc1ccc(-c2cn3ccsc3n2)cc1	nt	i	nt	?	nt
O=C(COC(=O)c1cc([N+](=O)[O-])ccc1N1CCOCC1)Nc1cccc(F)c1	-16%	i	-11%	i	21µM*
O=C1c2ccccc2C(=O)N1CCc1c[nH]c2ccc(O)cc12	-2%	i	3.7µM*	?	?
c1ccc(Cn2nnnc2C(c2cccs2)N2CCc3ccccc3C2)cc1 (stereo not given)	?	i	?	i	-13%
CCNC(=S)N(CCc1ccc(S(N)(=O)=O)cc1)C1CC(=O)N(c2ccccc2)C1=O (stereo not given)	-12%	?	?	i	-10%
CCC(C)NC(=O)COC(=O)c1csc2c1CCCC2 (stereo not given)	6%	23µM*	-1%	i	12%
SMILES	MCF10A rereplic	KB-3-1 cytotox	SW480 rerep	KB-V1 cytotox	ELG1 DNA repair
Cc1nc(SCC(=O)NC(C)c2ccccc2)c2oc3ccccc3c2n1 (stereo not given)	?	i	1%	5.2µM*	0%
Cc1cc(NC(=O)CSCC(=O)Nc2nc3ccccc3s2)no1	-4%	i	-9%	i	?
Cc1ccc(S(=O)(=O)N2CCCc3cc(NC(=O)c4ccc(Cl)cc4)ccc32)cc1	nt	i	nt	i	nt
O=S(=O)(Nc1ccc(-c2ccc(N3CCCCCC3)nn2)cc1)c1ccc(C(F)(F)F)cc1	nt	i	nt	?	nt
CCn1c(CSCc2ccc(C)cc2)nnc1SCC(=O)N1CCN(c2ccccc2)CC1	-1%	i	?	i	18µM*
O=C(C1=C[C@@H](c2csc3ccccc23)C[C@@H](OCc2ccc(CO)cc2)O1)N1CCN(Cc2ccc3c(c2)OCO3)CC1	?	?	?	?	9.2µM*
COc1ccc(C(=O)N2CCN(c3ccc(NC(=O)Cc4ccccc4)cc3)CC2)cc1	?	i	0%	?	9.2µM*
COc1ccc(N2CCN(C(=O)CCNS(=O)(=O)c3ccc(C)cc3)CC2)cc1	0%	i	-13%	i	-12%
CCn1nc(C)cc1C(=O)N1CCCC(C(=O)c2ccc(OC)cc2C)C1 (stereo not given)	8%	i	-2%	i	?
Nc1nccc(SCc2ccccc2)n1	-3%	i	-3%	i	nt
CCC(/C=C1\Sc2ccc(OC)cc2N1CC)=C\c1sc2ccc(OC)cc2[n+]1CCCS(=O)(=O)[O-]	-7%	?	-3%	i	?
COc1ccccc1NS(=O)(=O)c1cccc(NC(=O)c2ccc3ccccc3n2)c1	-33%	?	-60%	2.6µM*	18µM*
COc1ccc(F)cc1CN1CCN(CC(=O)Nc2ccccc2C(=O)NC2CC2)CC1	1%	i	3%	i	10µM*
COc1ccc(CCNC(=O)CSc2nc3c(c(=O)n(C)c(=O)n3C)n2C(C)C)cc1OC	-2%	i	-4%	i	-1%
COc1ccc(C2CC(c3ccccc3C(F)(F)F)=NN2c2ccc(S(N)(=O)=O)cc2)cc1 (stereo not given)	1.8µM*	?	0.73µM*	?	?
Cc1ccc(C(=O)N/N=c2\sc3ccccc3n2C)cc1	?	i	0.65µM*	i	?
Cc1nn(Cc2ccc(Cl)cc2Cl)c(C)c1NC(=O)CCl	?	15µM*	18%	18µM*	15µM*
C[C@@]12C(=O)OC(=O)[C@]1(C)C1CCC2O1	-3%	?	?	5.8µM*	?
C=CCn1cnc2c(c1=O)c1nc3ccccc3nc1n2/N=C/c1cccc(OC)c1	12%	i	-8%	i	21µM*
CCOCC(=O)Nc1nc2ccc(OC)cc2s1	-13%	i	-9%	i	?
COc1ccc(CC2C(=O)NC(C)C(=O)N(C)C3Cc4ccc(cc4)Oc4cc(ccc4O)CC(C(=O)NC(C)C(=O)NC(C)C(=O)N2C)N(C)C3=O)cc1 (stereo not given)	?	0.23µM*	4.6µM*	i	nt
COc1ccc(CNS(=O)(=O)NCc2ccc(C)cc2)cc1OC	-7%	i	4%	i	21µM*
C/C(=N\NC(=O)C1(C)CC1(Br)Br)c1ccc([N+](=O)[O-])cc1 (stereo not given)	2%	i	-11%	i	?
